PTEN del growth: growth suppressors of cells with PTEN tumor suppressor deletion. actives 1.2% (n = 140,000). HCT116 PTEN-null viability, CellTiter-Glo, 60 h; active compounds read low. viability, % at 10 µM;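 active = viability at or below a set limit, 4 SD under the median of all tested compounds, cut at about 3.7% in these data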;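 note: PTEN knockout HCT116 line with beta catenin targeted HCT116 as companion control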
INS promoter inh: TRM-6 insulin promoter activity inhibition | TRM-6 cells (human fetal islet line), insulin promoter-eGFP reporter, imaging; reporter expression induced with tamoxifen | inhibition, % at 2 µM | actives 0.9% (n = 130,000) | AID 1273;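 active = inhibition above the mean plus 3 SD, with well images judged a real hit on visual review, cut at about 60% in these data, passing the limit was not always enough; inconclusive = inhibition over the cutoff but images rejected on review; inactive = inhibition not above the cutoff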
Insulin prom up: MIN6 insulin promoter up-regulation. MIN6 insulin promoter-GFP reporter, high-content imaging; active compounds read high. actives 0.3% (n = 190,000). z-score at 5 µM;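 active = z-score above 3 at 5 µM with at least 500 cells counted in the well; inconclusive = wells under 500 cells, flagged as cytotoxic or low count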
bCat KO growth: beta-catenin-lacking colon tumor cell growth suppression; viability, % at 10 µM; HCT116 beta-catenin knockout viability, CellTiter-Glo, 60 h; active compounds read low; actives 1.5% (n = 140,000);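 active = viability at or under a set limit, the compound median less 4 SD, cut at about 6% in these data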;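 note: 0% = Hyamine 1622 control at 20 µM and 100% = untreated cell control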
Autophagy HCS: modulators of autophagy; MEF GFP-LC3 puncta imaging; test concentration mostly 10 µM; calls only at 10 µM (by protocol); actives 0.98% (n = 190,000); AID 463193;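 active = percentage of spot-positive cells more than 3 SD above its plate mean, without a fluorescence outlier flag or 80% toxicity; inconclusive = no clear call, values can overlap the other calls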;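 note: spot-positive cell cutoff set from DMSO-treated cells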
L major viab: Leishmania major promastigote growth inhibition. Leishmania major promastigotes, resazurin fluorescence viability. inhibition, % at 10 µM. actives 9% (n = 200,000). AID 1063; in the data active = inhibition above about 50%;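 note: promastigotes grown with compound for 44 hours at 28 °C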
* = called active by the depositor; i = inactive; u = inconclusive; x = no result given. Hits are enriched below; roughly 9.6% of the tested compounds scored in any of these assays.

SMILES	PTEN del growth	INS promoter inh	Insulin prom up	bCat KO growth	Autophagy HCS	L major viab
CC(C)OC(=O)c1c(N)n(Cc2ccco2)c2nc3ccccc3nc12	75	-33	x	86	i	56*
CCCCn1c(C)c(C(=O)O)c2cc(OC)ccc21	90	-7	-0.09	95	i	-6
CN1/C(=C\C=Nc2ccccc2)C(C)(C)c2ccccc21	56	x	-2.8	69	i	98*
COc1ccc(-n2c(=O)[nH]c3ccccc3c2=O)c(OC)c1	87	x	0.01	99	i	-9
COC(=O)C(O)(c1ccc(N(C)S(=O)(=O)c2ccccc2)cc1)C(F)(F)F (stereo not given)	98	x	0.28	94	i	100*
CCN(CC)P(=O)(Oc1ccccc1)Oc1ccccc1	x	x	-0.05	x	x	x
CC(C)NC(=O)Cn1cc(C(=O)c2ccccc2F)c2ccccc21	99	-14	-0.34	99	i	-2
Cc1cc(C=C2C(=O)N(C)C(=S)N(C)C2=O)c(C)n1C1CCCCC1	84	0	-0.4	89	i	21
Cc1cc(C)cc(N2C(=O)NC(=O)/C(=C/c3cccn3-c3ccc(Cl)cc3)C2=O)c1	19	18	0.87	34	i	98*
CN1CCC(N2CC3CC(C2)c2cccc(=O)n2C3)CC1 (stereo not given)	91	x	x	96	i	-8
COc1ccc(C(=O)N2CCOCC2)cc1S(=O)(=O)N1CCC(C)CC1	101	34	-0.01	96	i	-4
CCN1CCN(Cc2cc(Br)cc(Br)c2O)CC1	95	3	0.29	95	i	73*
CCOC(=O)C(O)(c1ccc(N(CC)S(=O)(=O)c2ccc(C)cc2)cc1)C(F)(F)F (stereo not given)	99	19	x	96	i	93*
Oc1ccc(Br)cc1CN1CCN(c2ccccc2)CC1	88	-20	0.4	90	i	11
O=C(/C=C/c1ccc2c(c1)OCO2)c1c(O)n(CCC2=CCCCC2)c(=O)[nH]c1=O	17	23	0.82	27	i	32
C/C(=C\c1ccc(N(C)C)cc1)[N+](=O)[O-]	2.1*	x	-1.2	6	i	100*
Cc1ccc(S(=O)(=O)Cc2ccc(C(=O)N3CCC4(CC3)OCCO4)o2)cc1	88	32	0.92	94	i	-1
CCOC(=O)c1ccc(N=Cc2c(O)n(-c3ccccc3F)c(=S)[nH]c2=O)cc1	98	3	0.74	102	i	61*
CCN(c1ccc(C(O)(C(=O)OC)C(F)(F)F)cc1)S(=O)(=O)c1ccc(C)cc1 (stereo not given)	108	20	0.89	98	i	89*
C/C(CC(c1ccccc1)c1c(O)c2ccccc2oc1=O)=N\Nc1ccc([N+](=O)[O-])cc1[N+](=O)[O-] (stereo not given)	x	x	-0.58	x	x	x
CCc1ccc(CN2CCN(Cc3cc(Br)ccc3O)CC2)cc1	x	-43	-0.65	x	i	81*
Clc1ccccc1Nc1ncnc(-n2cccc2)n1	85	-7	x	94	i	-4
Cc1ccc(N2C(=O)NC(=O)/C(=C\C=C\c3ccco3)C2=O)cc1C	8	-26	0.03	16	i	100*
C=CCn1c(O)c(C(CC)=NCCC2=CCCCC2)c(=O)[nH]c1=O	55	-30	-0.42	64	i	5
O=[N+]([O-])c1cccc(CN2CCN(Cc3ccc(Cl)cc3)CC2)c1	x	x	-1.2	x	i	85*
SMILES	PTEN del growth	INS promoter inh	Insulin prom up	bCat KO growth	Autophagy HCS	L major viab
O=C(COc1ccc(Cl)cc1)N1CCN(Cc2ccc([N+](=O)[O-])cc2)CC1	x	-9	-0.26	x	i	67*
Cc1ccc(CN2C(=O)CN=C(c3ccccc3)c3ccccc32)cc1	86	0	-0.6	100	i	57*
COCCCn1c(-c2ccc(OC)cc2)cc(C(=O)NC2CCCCCCC2)c1C	48	44	-0.28	60	i	98*
N=c1c[n+](CC23CC4CC(CC(C4)C2)C3)[n-]o1	91	x	0.03	92	i	13
COc1ccc(OCC(=O)N2CCN(Cc3nc4cc([N+](=O)[O-])ccc4n3C)CC2)cc1	86	-233	-1.4	79	i	-5
Nc1c(C(=O)NCc2ccco2)c2nc3ccccc3nc2n1CCN1CCCCC1	6	11	-0.62	11	i	64*
CN(C)c1ccc(C(=O)c2ccc(N(C)C)cc2)cc1	24	x	-1	19	i	-1
CCn1nc(-c2ccccc2)nc2c(=O)n(C)c(=O)nc1-2	1.4*	x	u	0.7*	i	14
CCn1c(O)c(C=Nc2ccc(S(N)(=O)=O)cc2)c(=O)[nH]c1=S	106	-30	0.28	97	i	56*
